The values that follow come from PubChem BioAssay (NCI).

Some test systems named below: NCI-H23 lung; NCI-H226 lung; NCI-H322M lung; HOP-62 NSCLC; NCI-H460 lung; HOP-92 NSCLC; NCI-H522 lung; A549/ATCC NSCLC; 786-0 renal; COLO 205 colon; DU-145 prostate; K-562 leukemia; MALME-3M melanoma; MDA-MB-231 breast; RXF 393 renal; SF-268 CNS; SF-295 CNS; SF-539 CNS; UACC-257 melanoma; M14 melanoma.
What all share (test): NCI-60 one-dose screen, 48 h (100 = growth as untreated, 0 = no growth, -100 = all killed)
What all share (details): 10 µM unless noted

The structures appear in SMILES notation. Where “and” joins values, the source holds several entries; their conditions need not be identical. Identical values can stand only once. About 83,000 compounds went through this panel and 20% of them were active in at least one assay; those are over-represented in the sample as a whole.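 In brief: 96-well plates, 48 h treatment, single concentration, percent growth endpoint.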 Calls of active or inactive are those of the source. The calls were made as follows: active = growth percent below 10; inactive = the rest.

Take `CCN(CC)CCCC(C)Nc1ccnc2cc(Oc3ccccc3)ccc12` (stereo not given): the growth was 90.1% (inactive) and 78.7% (inactive) in the test on NCI-H23 lung; 99.7% (inactive) and 112% (inactive) in the test on NCI-H226 lung; 84.7% (inactive) and 105% (inactive) in the test with NCI-H322M lung; 68.9% (inactive) and 83.2% (inactive) with HOP-62 NSCLC; 69.7% (inactive) and 96.5% (inactive) in the test on NCI-H460 lung; -6.39% (active) and 60.3% (inactive) with HOP-92 NSCLC. Moreover, the growth in the test on NCI-H522 lung was 55.9% (inactive); with A549/ATCC NSCLC, 58.7% (inactive) and 86.6% (inactive); with 786-0 renal, 64.3% (inactive) and 84.6% (inactive); with COLO 205 colon, 47.6% (inactive) and 60.2% (inactive); in the test with DU-145 prostate it was 91.4% (inactive) and 87.4% (inactive); with K-562 leukemia, 1.73% (active) and 41.2% (inactive). In addition, the growth in the test with MALME-3M melanoma is 78% (inactive) and 89.4% (inactive); in the test on MDA-MB-231 breast, 40.1% (inactive) and 34.1% (inactive); in the test with RXF 393 renal, 17.8% (inactive) and 70.7% (inactive); in the test with SF-268 CNS it was 54.5% (inactive) and 67.1% (inactive); in the test with SF-295 CNS, 81.5% (inactive) and 74.9% (inactive); in the test on SF-539 CNS, 1.83% (active) and 4.93% (active). The growth was -67.2% (active) and -56.4% (active) in the test on UACC-257 melanoma; -43.4% (active) and -81.6% (active) in the test on M14 melanoma.
Turning to `COc1ccc2cc3[n+](cc2c1OC)CCc1cc2c(cc1-3)OCO2`, the growth in the test on NCI-H23 lung is 43.4% (inactive) and 50.4% (inactive); in the test with NCI-H226 lung, 73.8% (inactive) and 79.5% (inactive); in the test with NCI-H322M lung it was 96% (inactive) and 99.4% (inactive); in the test with HOP-62 NSCLC it was 43.9% (inactive) and 85.4% (inactive); with NCI-H460 lung, 75.9% (inactive) and 88.9% (inactive); in the test with HOP-92 NSCLC it was 76.1% (inactive) and 20.6% (inactive). Also, the growth with NCI-H522 lung is 68.7% (inactive) and 53% (inactive); in the test on A549/ATCC NSCLC, 75.1% (inactive) and 59.4% (inactive); in the test with 786-0 renal, 73.5% (inactive) and 66.9% (inactive); with COLO 205 colon, 59.5% (inactive) and 68.4% (inactive); in the test on DU-145 prostate, 92.5% (inactive) and 78.4% (inactive); in the test on K-562 leukemia, 41.1% (inactive) and 40% (inactive). Moreover, the growth is 31.6% (inactive) and 42% (inactive) in the test with MALME-3M melanoma; 81.7% (inactive) and 87.5% (inactive) with MDA-MB-231 breast; 89.1% (inactive) and 60.9% (inactive) in the test with RXF 393 renal; 42.9% (inactive) and 40.7% (inactive) with SF-268 CNS; 19.3% (inactive) and 45.1% (inactive) with SF-295 CNS; 68.6% (inactive) and 82.9% (inactive) with SF-539 CNS. Further, the growth in the test with UACC-257 melanoma is 48.1% (inactive) and 88.5% (inactive); in the test on M14 melanoma, 83.2% (inactive) and 110% (inactive).
As to `Cc1ccc2nc3c(nc2c1)-c1cccc2cccc-3c12`, the growth was 89.5% (inactive) with NCI-H23 lung; 86.3% (inactive) with NCI-H226 lung; 74.6% (inactive) with NCI-H322M lung; 101% (inactive) in the test with HOP-62 NSCLC; 72.4% (inactive) in the test on NCI-H460 lung; 89.8% (inactive) in the test with HOP-92 NSCLC. Further, the growth is 66.4% (inactive) with NCI-H522 lung; 74.4% (inactive) with A549/ATCC NSCLC; 105% (inactive) in the test with 786-0 renal; 70.2% (inactive) in the test on COLO 205 colon; 86.4% (inactive) in the test with DU-145 prostate; 97.5% (inactive) in the test on K-562 leukemia. In addition, the growth in the test with MALME-3M melanoma was 124% (inactive); in the test on MDA-MB-231 breast, 75.8% (inactive); with RXF 393 renal, 85.2% (inactive); in the test with SF-268 CNS, 89.2% (inactive); in the test with SF-295 CNS, 102% (inactive); in the test on SF-539 CNS, 85.4% (inactive). The growth in the test with UACC-257 melanoma is 106% (inactive); in the test on M14 melanoma, 102% (inactive).
As for `COc1cc(NS(C)(=O)=O)ccc1Nc1c2ccccc2nc2c(C)cccc12`, the growth in the test with NCI-H23 lung is -8.23% (active) and 1.07% (active); in the test with NCI-H226 lung it was -57.6% (active) and -44.9% (active); in the test with NCI-H322M lung it was 22.8% (inactive) and 28.6% (inactive); in the test with HOP-62 NSCLC, -17.9% (active) and -32.5% (active); in the test on NCI-H460 lung, -36.3% (active) and -9.34% (active); in the test on HOP-92 NSCLC, -17.9% (active). Further, the growth is -14.2% (active) in the test on NCI-H522 lung; -62.9% (active) in the test with A549/ATCC NSCLC; -41.9% (active) and -40.4% (active) in the test on 786-0 renal; 7.98% (active) and 0.541% (active) in the test with COLO 205 colon; -8.9% (active) and 7.58% (active) with DU-145 prostate; 8.6% (active) and 7.61% (active) in the test on K-562 leukemia. In addition, the growth was -3.04% (active) and 29.4% (inactive) in the test with MALME-3M melanoma; 36.7% (inactive) in the test on MDA-MB-231 breast; -2.83% (active) and 8.08% (active) with RXF 393 renal; 2.5% (active) and 16.2% (inactive) with SF-268 CNS; -24.8% (active) in the test with SF-295 CNS; -35.6% (active) and -30.6% (active) with SF-539 CNS. In addition, the growth in the test on UACC-257 melanoma is 16.1% (inactive); in the test on M14 melanoma, 19.4% (inactive) and 11.8% (inactive).
